PubChem BioAssay
The list shows a part of the results. Calls of active or inactive are those of the source. Cut-off read from the data, not from the text of the source, unless noted: active = activation above about 33%; inactive = the rest.

Experiments:
[1] = PMA/ionomycin-induced NF-kB reporter inhibitors, Jurkat retest, confirmation, T-cell NF-kB inhibitor project, cell-based, luminescence, single concentration (AID 435020;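 active = inhibition reaching about 45% at 4 µM in either replicate, limit read from the data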;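 note: plate controls were PMA/ionomycin stimulated DMSO wells for no effect and unstimulated DMSO wells for full effect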); details: Jurkat NF-kB luciferase, 16 h, at 4 µM, stronger effect = higher value
[2] = molecular target: Sentrin-specific protease 8 (Homo sapiens) (UniProt Q96LD8); test: SENP8 protease inhibitors, retest, confirmation, biochemical, luminescence, single concentration (AID 488912;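 active = mean inhibition across replicates above about 50%, limit read from the data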); details: Recombinant SENP8, Z-RLRGG-aminoluciferin luminescence, 60 min; at 12.5 µM; stronger effect = higher value
Chain of Sentrin-specific protease 8 (Homo sapiens) (Q96LD8 whole entry, looked up): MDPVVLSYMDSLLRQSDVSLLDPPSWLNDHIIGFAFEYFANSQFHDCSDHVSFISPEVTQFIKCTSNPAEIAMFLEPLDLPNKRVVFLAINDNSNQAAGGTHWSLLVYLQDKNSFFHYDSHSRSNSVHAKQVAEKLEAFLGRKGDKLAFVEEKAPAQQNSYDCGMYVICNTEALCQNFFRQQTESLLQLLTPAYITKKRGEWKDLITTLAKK

[3] = molecular target: Sentrin-specific protease 6 (Homo sapiens) (UniProt Q9GZR1); test: SENP6 protease inhibitors, confirmation, biochemical, luminescence, single concentration (AID 488915;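 active = mean inhibition above about 50% in the one-dose retest, limit read from the data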); details: recombinant SENP6, Z-RLRGG-aminoluciferin luminescence; at 12.5 µM; stronger effect = higher value
Chain of Sentrin-specific protease 6 (Homo sapiens) (Q9GZR1 628-1112 limits assumed): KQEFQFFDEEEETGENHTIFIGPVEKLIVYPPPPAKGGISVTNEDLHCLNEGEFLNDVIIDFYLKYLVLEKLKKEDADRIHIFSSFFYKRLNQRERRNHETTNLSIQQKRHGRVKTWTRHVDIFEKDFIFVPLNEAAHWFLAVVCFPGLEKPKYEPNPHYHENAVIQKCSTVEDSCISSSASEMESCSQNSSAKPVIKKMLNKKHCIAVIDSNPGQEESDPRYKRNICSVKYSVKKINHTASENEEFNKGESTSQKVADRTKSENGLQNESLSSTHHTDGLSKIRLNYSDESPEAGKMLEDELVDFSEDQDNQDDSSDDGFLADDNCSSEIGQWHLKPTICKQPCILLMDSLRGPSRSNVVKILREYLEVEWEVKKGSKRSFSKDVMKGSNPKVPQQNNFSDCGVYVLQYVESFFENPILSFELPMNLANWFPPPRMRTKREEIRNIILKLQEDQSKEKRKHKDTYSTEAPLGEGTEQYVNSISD

[4] = molecular target: Sentrin-specific protease 7 (Homo sapiens) (UniProt Q9BQF6); test: SENP7 protease inhibitors, retest, confirmation, biochemical, luminescence, single concentration (AID 488917;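 active = mean inhibition above about 50% in the one-dose retest, limit read from the data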); details: recombinant SENP7, Z-RLRGG-aminoluciferin luminescence, 40 min; at 12.5 µM; stronger effect = higher value
Chain of Sentrin-specific protease 7 (Homo sapiens) (Q9BQF6 706-1050 limits assumed): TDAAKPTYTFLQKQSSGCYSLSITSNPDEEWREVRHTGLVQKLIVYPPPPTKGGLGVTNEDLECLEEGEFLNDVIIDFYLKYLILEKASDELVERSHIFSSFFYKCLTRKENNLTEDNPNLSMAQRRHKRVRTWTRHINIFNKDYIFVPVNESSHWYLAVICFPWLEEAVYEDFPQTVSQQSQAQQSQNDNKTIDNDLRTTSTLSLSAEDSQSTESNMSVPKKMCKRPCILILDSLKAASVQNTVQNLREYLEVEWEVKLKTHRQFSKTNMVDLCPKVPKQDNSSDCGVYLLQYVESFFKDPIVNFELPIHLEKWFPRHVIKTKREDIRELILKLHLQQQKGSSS

Caspase-3 (Homo sapiens) = Caspase-3 (Homo sapiens) (UniProt P42574); test: caspase-3 protease inhibitors, confirmation, selectivity assay for SENP inhibitor project, biochemical, single concentration (AID 488918;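 active = mean inhibition above about 50%, limit read from the data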;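 note: plate controls were enzyme with DMSO for no effect and wells without caspase-3 for full effect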); details: purified caspase-3, Z-DEVD-aminoluciferin luminescence, 60 min; at 12.5 µM; stronger effect = higher value
Chain of Caspase-3 (Homo sapiens) (P42574 28-227 limits assumed): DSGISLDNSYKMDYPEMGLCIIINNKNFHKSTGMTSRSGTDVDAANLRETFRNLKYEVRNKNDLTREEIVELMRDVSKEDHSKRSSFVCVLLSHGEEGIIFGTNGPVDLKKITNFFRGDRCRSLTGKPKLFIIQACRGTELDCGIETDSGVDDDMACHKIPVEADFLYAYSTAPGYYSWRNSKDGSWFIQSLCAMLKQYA

[5] = luciferase luminescence interference by compounds, confirmation, artefact control for SENP inhibitor project, biochemical, single concentration, SENP8 reaction pre-completed (AID 488919;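 active = mean inhibition above about 50% when retested at one dose, limit read from the data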;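 note: plate controls were DMSO wells with completed reaction for no effect and substrate without enzyme for full effect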); details: Pre-incubated SENP8/Z-RLRGG-aminoluciferin, at 12.5 µM, stronger effect = higher value
[6] = molecular target: Tumor necrosis factor receptor superfamily member 10B (Homo sapiens) (UniProt O14763); test: caspase-8 TRAIL sensitization, hit retest, confirmation, cell-based, NB7+caspase-8, with/without TRAIL, luminescence panel (AID 651596; in the data active = activity above about 50%); details: NB7 neuroblastoma + caspase-8, TRAIL sensitization, luminescence viability, with TRAIL, mean of runs, at 10 µM, stronger effect = higher value
Chain of Tumor necrosis factor receptor superfamily member 10B (Homo sapiens) (O14763 whole entry, looked up): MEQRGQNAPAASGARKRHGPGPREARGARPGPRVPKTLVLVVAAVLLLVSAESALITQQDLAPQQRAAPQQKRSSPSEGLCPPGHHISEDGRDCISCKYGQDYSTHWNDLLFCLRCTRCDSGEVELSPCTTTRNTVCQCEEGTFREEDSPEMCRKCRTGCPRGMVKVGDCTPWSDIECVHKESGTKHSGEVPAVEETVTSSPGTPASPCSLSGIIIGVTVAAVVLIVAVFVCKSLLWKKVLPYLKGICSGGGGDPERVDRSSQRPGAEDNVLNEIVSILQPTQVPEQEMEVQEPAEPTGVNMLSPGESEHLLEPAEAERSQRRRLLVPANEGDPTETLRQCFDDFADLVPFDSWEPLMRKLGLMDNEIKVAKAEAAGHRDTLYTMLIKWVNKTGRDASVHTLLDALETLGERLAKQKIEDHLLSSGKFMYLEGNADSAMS

[7] = as above; details: NB7 neuroblastoma + caspase-8, without TRAIL, luminescence viability, without TRAIL, mean of runs, at 10 µM
[8] = activators of apoptotic CHOP UPR arm, confirmation, cell-based, CHO-CHOP luciferase reporter, single concentration (AID 463112); details: CHO-CHOP cells, CHOP-luciferase reporter luminescence; at 10 µM; stronger effect = higher value; percent of tunicamycin response, DMSO as zero;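 note: 0% = DMSO wells and 100% = tunicamycin 10 µg/mL wells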
[9] = Peg3 promoter reporter inhibitors, retest, confirmation, cell-based, HeLa, luciferase reporter, single concentration (AID 602417;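 active = at 20 µM dose, 40% or more inhibition averaged across four replicates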); details: HeLa PEG-Prom luciferase reporter, luminescence, overnight; at 20 µM; stronger effect = higher value
PEG-3 [10] = molecular target: PEG-3 (UniProt Q6IN02); test: Peg3 promoter luciferase inhibitors, potency, dose response, cell-based, HeLa, CREF/GAPDH counter-screen panel (AID 624167); details: CREF/GAPDH counter-screens; HeLa PEG-Prom luciferase reporter, overnight, run 1, dose range 1, at 100 µM (top of the series) unless noted
Chain of PEG-3 (Q6IN02 whole entry, looked up): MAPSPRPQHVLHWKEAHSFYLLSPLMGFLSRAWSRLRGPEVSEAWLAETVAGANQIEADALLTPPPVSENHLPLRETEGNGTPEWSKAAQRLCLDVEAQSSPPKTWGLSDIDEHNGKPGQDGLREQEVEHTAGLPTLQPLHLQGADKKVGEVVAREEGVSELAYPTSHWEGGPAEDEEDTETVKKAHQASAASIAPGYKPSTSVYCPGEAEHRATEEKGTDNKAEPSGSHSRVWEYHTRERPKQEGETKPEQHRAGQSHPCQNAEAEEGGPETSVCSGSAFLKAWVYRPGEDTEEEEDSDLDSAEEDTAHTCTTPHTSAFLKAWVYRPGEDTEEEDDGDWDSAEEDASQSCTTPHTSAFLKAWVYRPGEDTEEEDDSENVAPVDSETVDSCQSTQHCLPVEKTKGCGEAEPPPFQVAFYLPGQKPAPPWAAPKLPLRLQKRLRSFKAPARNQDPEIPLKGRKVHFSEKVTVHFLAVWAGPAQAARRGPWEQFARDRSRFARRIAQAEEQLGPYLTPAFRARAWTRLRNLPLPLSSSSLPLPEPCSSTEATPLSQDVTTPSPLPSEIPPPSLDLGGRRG

PEG-3 [11] = molecular target: PEG-3 (UniProt Q6IN02); test: as above; details: CREF/GAPDH counter-screens; HeLa PEG-Prom luciferase reporter, overnight, run 2, dose range 1, at 100 µM (top of the series) unless noted
Rat fibroblasts (CREF) [12] = test: as above; details: CREF/GAPDH counter-screens; run 1, dose range 1, at 100 µM (top of the series)
Rat fibroblasts (CREF) [13] = test: as above; details: CREF/GAPDH counter-screens; run 2, dose range 1, at 100 µM (top of the series)
[14] = inhibition of Brca1/Bard1 split-luciferase complementation, confirmation, counter-screen for Mdm2/MdmX interaction inhibitor project, luminescence, single concentration (AID 504668; call rule not given here); details: Brca1/Bard1 bimolecular luciferase complementation counterscreen, at 8 µM, stronger effect = higher value
[15] = molecular target: COP9 signalosome complex subunit 5 (Homo sapiens) (UniProt Q92905); test: Csn5 deneddylation inhibitors, confirmation, biochemical, fluorescence polarization, single concentration, SCF-Nedd8OG substrate (AID 720654; in the data active = inhibition above about 50%;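 note: 0% = DMSO with enzyme and 100% = no enzyme wells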); details: Csn5 deneddylation of SCF-Nedd8OG, 90 min, at 16.6 µM, stronger effect = higher value
Chain of COP9 signalosome complex subunit 5 (Homo sapiens) (Q92905 whole entry, looked up, one chain of several): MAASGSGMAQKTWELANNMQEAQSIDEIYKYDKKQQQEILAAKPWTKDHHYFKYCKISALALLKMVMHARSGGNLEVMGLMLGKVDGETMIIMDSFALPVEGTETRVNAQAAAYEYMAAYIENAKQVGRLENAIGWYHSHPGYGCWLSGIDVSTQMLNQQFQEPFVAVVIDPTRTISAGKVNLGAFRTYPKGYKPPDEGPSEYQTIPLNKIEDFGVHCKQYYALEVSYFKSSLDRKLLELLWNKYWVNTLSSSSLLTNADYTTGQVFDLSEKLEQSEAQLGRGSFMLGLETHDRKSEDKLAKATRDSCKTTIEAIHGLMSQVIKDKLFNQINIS

[16] = molecular target: 72 kDa type IV collagenase (Homo sapiens) (UniProt P08253); test: MMP-2 protease inhibition counter-screen, confirmation, counter-screen for CSN deneddylation inhibitor project, biochemical, fluorescence, single concentration (AID 720655;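 active = corrected plate-normalized z-score of 5 or more, or -5 or less, or inhibition of 15% or more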;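 note: plate controls were DMSO wells with enzyme for no effect and buffer wells lacking MMP-2 for full effect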); details: recombinant MMP-2, FRET substrate fluorescence, 60 min; at 16.6 µM
Chain of 72 kDa type IV collagenase (Homo sapiens) (P08253 whole entry, looked up): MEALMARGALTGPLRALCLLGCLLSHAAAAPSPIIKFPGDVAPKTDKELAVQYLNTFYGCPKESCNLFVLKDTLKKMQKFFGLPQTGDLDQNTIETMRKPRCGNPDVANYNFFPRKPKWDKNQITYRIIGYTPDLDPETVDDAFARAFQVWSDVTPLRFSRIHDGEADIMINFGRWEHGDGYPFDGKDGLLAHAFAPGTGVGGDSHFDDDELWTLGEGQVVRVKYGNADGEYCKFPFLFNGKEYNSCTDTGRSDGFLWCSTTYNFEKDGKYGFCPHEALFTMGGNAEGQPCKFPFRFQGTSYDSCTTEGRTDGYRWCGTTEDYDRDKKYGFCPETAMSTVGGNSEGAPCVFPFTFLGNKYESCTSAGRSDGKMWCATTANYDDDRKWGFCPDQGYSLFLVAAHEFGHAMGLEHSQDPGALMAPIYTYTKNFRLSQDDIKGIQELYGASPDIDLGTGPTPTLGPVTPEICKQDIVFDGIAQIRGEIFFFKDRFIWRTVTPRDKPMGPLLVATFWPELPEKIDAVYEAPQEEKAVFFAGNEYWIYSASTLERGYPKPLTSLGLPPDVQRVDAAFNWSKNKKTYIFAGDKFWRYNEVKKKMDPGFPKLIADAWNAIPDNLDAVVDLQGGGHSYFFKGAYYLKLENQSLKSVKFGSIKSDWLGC

Prothrombin (Bos taurus) = Prothrombin (Bos taurus) (UniProt P00735); test: bovine thrombin inhibition counter-screen, confirmation, counter-screen for CSN deneddylation inhibitor project, biochemical, fluorescence polarization, single concentration (AID 720656;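 active = inhibition at or above a set limit, with a fluorescence interference ratio between 0.5 and a set maximum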); details: bovine thrombin cleavage of Ub4-pepOG, at 16.6 µM, stronger effect = higher value
Chain of Prothrombin (Bos taurus) (P00735 whole entry, looked up): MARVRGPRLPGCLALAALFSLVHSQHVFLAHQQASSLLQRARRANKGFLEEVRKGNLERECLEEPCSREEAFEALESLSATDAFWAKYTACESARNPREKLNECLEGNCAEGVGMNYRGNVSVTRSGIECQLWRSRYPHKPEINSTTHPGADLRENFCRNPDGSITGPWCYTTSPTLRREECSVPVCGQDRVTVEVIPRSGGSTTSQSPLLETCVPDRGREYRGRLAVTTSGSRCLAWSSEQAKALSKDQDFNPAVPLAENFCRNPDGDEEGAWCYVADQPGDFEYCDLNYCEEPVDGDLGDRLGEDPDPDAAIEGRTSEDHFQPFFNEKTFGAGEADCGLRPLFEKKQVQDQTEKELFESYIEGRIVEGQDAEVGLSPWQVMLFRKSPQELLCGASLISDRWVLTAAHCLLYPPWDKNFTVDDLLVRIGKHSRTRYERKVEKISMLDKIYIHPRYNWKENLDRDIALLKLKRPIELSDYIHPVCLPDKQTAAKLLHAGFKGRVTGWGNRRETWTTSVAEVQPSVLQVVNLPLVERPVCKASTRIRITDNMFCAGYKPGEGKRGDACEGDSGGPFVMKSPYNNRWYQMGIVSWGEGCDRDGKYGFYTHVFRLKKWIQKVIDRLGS

[17] = Apaf-1 inhibitors, single-dose retest, confirmation, biochemical, fluorescence, DEVD-Rh110, 20 µM (AID 504614;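 active = mean inhibition of at least 40% at 20 µM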;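 note: plate controls were DMSO wells for no effect and DEVD-CHO caspase inhibitor control wells for full effect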); details: reconstituted apoptosome, caspase-3 DEVD-Rh110 fluorescence; at 20 µM; stronger effect = higher value
[18] = Rh110 fluorescence interference by putative Apaf-1 inhibitors, confirmation, artefact control for Apaf-1 inhibitor project, biochemical, 20 µM (AID 504615;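 active = signal rise of 40% or more at 20 µM, treated as a fluorescence artifact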); details: quenched caspase reaction, at 20 µM, stronger effect = higher value
[19] = molecular target: Protein Mdm4 (Homo sapiens) + E3 ubiquitin-protein ligase Mdm2 (Homo sapiens) (UniProt O15151+Q00987); test: retested Mdm2-MdmX interaction blockers, confirmation, cell-based, luminescence, single concentration, set 2 (AID 504601;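 active = mean inhibition of the luminescence signal across two replicates at or above 26 percent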); details: SaOS-2 split-luciferase Mdm2/MdmX complementation, at 8 µM, stronger effect = higher value
Chain of Protein Mdm4 (Homo sapiens) + E3 ubiquitin-protein ligase Mdm2 (Homo sapiens) (O15151 whole entry, looked up): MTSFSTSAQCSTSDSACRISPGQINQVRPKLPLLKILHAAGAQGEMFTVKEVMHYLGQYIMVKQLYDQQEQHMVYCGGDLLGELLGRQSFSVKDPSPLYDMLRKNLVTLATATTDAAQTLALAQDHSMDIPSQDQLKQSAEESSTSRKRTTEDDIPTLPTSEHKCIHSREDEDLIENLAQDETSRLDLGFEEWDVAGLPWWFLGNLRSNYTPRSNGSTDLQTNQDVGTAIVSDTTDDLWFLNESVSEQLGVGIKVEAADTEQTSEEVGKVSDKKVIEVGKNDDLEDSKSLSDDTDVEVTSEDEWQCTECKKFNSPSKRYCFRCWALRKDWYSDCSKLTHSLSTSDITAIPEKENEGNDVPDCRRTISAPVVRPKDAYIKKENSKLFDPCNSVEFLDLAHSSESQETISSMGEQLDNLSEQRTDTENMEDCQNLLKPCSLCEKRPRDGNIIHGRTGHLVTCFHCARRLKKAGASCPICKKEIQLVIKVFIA
Chain of Protein Mdm4 (Homo sapiens) + E3 ubiquitin-protein ligase Mdm2 (Homo sapiens) (Q00987 whole entry, looked up): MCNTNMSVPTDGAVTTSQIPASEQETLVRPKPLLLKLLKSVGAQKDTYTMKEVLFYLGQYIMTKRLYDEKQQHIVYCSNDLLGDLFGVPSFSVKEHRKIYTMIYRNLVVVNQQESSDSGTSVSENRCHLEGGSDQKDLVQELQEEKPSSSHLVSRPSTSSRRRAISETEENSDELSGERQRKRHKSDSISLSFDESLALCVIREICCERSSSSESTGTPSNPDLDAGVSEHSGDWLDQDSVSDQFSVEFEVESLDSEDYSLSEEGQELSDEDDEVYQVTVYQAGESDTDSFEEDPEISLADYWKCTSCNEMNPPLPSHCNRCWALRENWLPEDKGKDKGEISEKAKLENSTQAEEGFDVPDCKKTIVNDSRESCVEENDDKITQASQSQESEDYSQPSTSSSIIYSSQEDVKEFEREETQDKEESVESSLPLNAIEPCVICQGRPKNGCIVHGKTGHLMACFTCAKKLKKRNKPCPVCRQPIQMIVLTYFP

[20] = inhibitors of PAF-induced NF-kB signaling, retest, confirmation, cell-based, GFP fluorescence, single concentration (AID 602472; in the data active = inhibition above about 40%;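 note: stimulus PAF is a Pseudomonas aeruginosa filtrate and not platelet activating factor; plate controls were DMSO wells with stimulus for no effect and unstimulated DMSO wells for full effect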); details: KKLEB CF airway cells, overnight, at 5 µM, stronger effect = higher value
[21] = HIF-2a reporter inhibitor retest, confirmation, luminescence, 786-0 RCC cells (AID 651580;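 active = mean inhibition across four replicates of at least 40 percent at the single tested concentration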); details: HIF-2a luciferase reporter luminescence, overnight, at 18.8 µM, stronger effect = higher value
[22] = HIF-1a luciferase reporter signal reduction – MiaPaCa-2 cells, single concentration, counter-screen for HIF-2a inhibitor project, confirmation (AID 651589;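 active = mean inhibition of the reporter signal across four replicates at the single tested dose of 50% or more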); details: MiaPaCa-2 HIF-1a luciferase reporter, desferoxamine, overnight; at 18.8 µM; stronger effect = higher value
[23] = inhibitors of PAF-induced NFkB signaling in CF airway cells, dose response, cell-based, uHTS hits, panel, cytotoxicity readout (AID 624344); details: CF bronchial epithelial cells, PAF-induced NFkB reporter inhibition, with PAF, run 1; at 79 µM (top of the series) unless noted
[24] = as above; details: CF bronchial epithelial cells, PAF-induced NFkB reporter inhibition, with PAF, run 2; at 79 µM (top of the series) unless noted

## Cc1cccc(/C(N)=N/OC(=O)c2ccccc2Cl)c1
[1]
  inhibition: -97.8% (inactive)
[2]
  inhibition: 97.7% (active)
[3]
  inhibition: 98.9% (active)
[4]
  inhibition: 102% (active)
Caspase-3 (Homo sapiens)
  inhibition: 97.2% (active)
[5]
  inhibition: 96.8% (active)
[6]
  activity: 77.6%
[7]
  activity: 84.8%

## Clc1ccc2nc(CSc3ccccc3)cn2c1
[1]
  inhibition: -58.5% (inactive)
[2]
  inhibition: 53.7% (active)
[3]
  inhibition: 55.6% (active)
[4]
  inhibition: 86.6% (active)
Caspase-3 (Homo sapiens)
  inhibition: 68.9% (active)
[5]
  inhibition: 70.8% (active)

## CCOc1ccc(N2C(=O)CC(N(O)c3ccccc3)C2=O)cc1 (stereo not given)
[8]
  activation: 186% (active)

## CC(C)(C)c1ccc(Oc2ccc(N)cc2)cc1
[1]
  inhibition: 11.6% (inactive)
[9]
  inhibition: 86.3% (active)
PEG-3 [10]
  inhibition: 99.3%
PEG-3 [11]
  inhibition: 99.2%
Rat fibroblasts (CREF) [12]
  inhibition: 60.1%
Rat fibroblasts (CREF) [13]
  inhibition: 83.1%

## CCN1/C(=C\c2ccc3ccccc3[n+]2CC)Sc2cc(C)ccc21
[1]
  inhibition: 67.4% (active)
[14]
  inhibition: 25% (active)
[15]
  inhibition: 24% (inactive)
[16]
  inhibition: -3.14% (inactive)
Prothrombin (Bos taurus)
  inhibition: 43.3% (inactive)

## c1ccc2[nH]c(-c3nc4ccccc4[nH]3)nc2c1
[1]
  inhibition: -90% (inactive)
[2]
  inhibition: -14.2% (inactive)
[3]
  inhibition: 42.7% (inactive)
[4]
  inhibition: 77.8% (active)
Caspase-3 (Homo sapiens)
  inhibition: 77.3% (active)
[5]
  inhibition: 50.8% (active)
[6]
  activity: 80.2%
[7]
  activity: 77.8%

## O=C(Nc1ccccc1)Nc1nc2ccccc2s1
[1]
  inhibition: -117% (inactive)
[2]
  inhibition: 17.8% (inactive)
[3]
  inhibition: 29% (inactive)
[4]
  inhibition: 25.6% (inactive)
Caspase-3 (Homo sapiens)
  inhibition: 44.9% (inactive)
[5]
  inhibition: 22.6% (inactive)

## Cc1ccc(-c2nnc(-c3ccc(NC(=O)c4cccs4)cc3)o2)cc1
[8]
  activation: 134% (active)

## CCOc1[nH]n(-c2ccc(Cl)cc2)c(=O)c1C=Nc1ccc(O)cc1
[1]
  inhibition: 6% (inactive)
[17]
  inhibition: 14.8% (inactive)
[18]
  activation (fluorescence interference): 5.36% (inactive)

## N#Cc1cccc(NC(=O)COC(=O)c2ccccc2C(=O)c2ccc(Cl)c([N+](=O)[O-])c2)c1
[8]
  activation: 26.1% (inactive)
[19]
  inhibition: 103% (active)
[20]
  inhibition: 108% (active)
[21]
  inhibition: 55.9% (active)
[22]
  inhibition: 108% (active)
[23]
  inhibition: 103%
[24]
  inhibition: 111%

## OCCNc1nc(Nc2ccc(Cl)c(Cl)c2)nc2ccccc12
[8]
  activation: 41% (active)
[14]
  inhibition: 24.3% (active)
[20]
  inhibition: 81.5% (active)
[23]
  inhibition: 110%
[24]
  inhibition: 105%

## Cc1cc(C(=O)CCl)c(C)n1CC1COc2ccccc2O1 (stereo not given)
[8]
  activation: 60.3% (active)

## CSc1nc(-c2ccccc2)nc(C(Cl)Cl)n1
[8]
  activation: 28.5% (inactive)
[19]
  inhibition: 97.7% (active)
[21]
  inhibition: 59.7% (active)
[22]
  inhibition: 105% (active)

## CCOc1ccc2nc(Cl)c(C3CC(c4ccccc4)=NN3C(=O)c3cccs3)cc2c1 (stereo not given)
[8]
  activation: -1.15% (inactive)

## CCCCCC(=O)Nc1ccc(C(=O)N/N=C/c2ccc([N+](=O)[O-])cc2)cc1
[8]
  activation: 79% (active)

## CC(=O)/C(=N\Nc1ccc(Cl)cc1Cl)Sc1cccc2cccnc12
[8]
  activation: 184% (active)

## CC1(C)CCSC(/C=C/c2ccccc2)=N1
[8]
  activation: 68% (active)
[14]
  inhibition: 30.5% (active)
[20]
  inhibition: -24.9% (inactive)

## COC(=O)c1ccc(C(=O)Nc2cc(Cl)ccc2Cl)cc1NC(=O)c1ccccc1C
[8]
  activation: 10.6% (inactive)

## COCCNc1nc(-n2nc(C)cc2C)nc2sc3c(c12)CCCC3
[8]
  activation: 8.5% (inactive)

## CCOC(=O)/C=c1\s/c(=C\c2ccc(C#N)cc2)c(=O)n1CC(=O)Nc1cccc(C)c1C
[8]
  activation: 1.05% (inactive)

## CS(=O)(=O)N(Cc1ccccc1)c1ccc(C(=O)NN=C2CCCCCC2)cc1
[8]
  activation: -1.8% (inactive)

## O=[N+]([O-])c1ccc(C=Nc2ccc(Cl)cc2Cl)s1
[8]
  activation: 74.2% (active)
[2]
  inhibition: 9.7% (inactive)
[3]
  inhibition: 19.4% (inactive)
[4]
  inhibition: 18.5% (inactive)
Caspase-3 (Homo sapiens)
  inhibition: 7.4% (inactive)
[5]
  inhibition: 8.1% (inactive)

## O=C1Nc2ccc(Br)cc2/C1=N/N=C/C1=C(N2CCOCC2)C(=C\c2ccccc2)/CC1
[8]
  activation: 53.4% (active)

## CCOC(=O)c1sc(NC(=O)CCN2CCOCC2)c(C(=O)OCC)c1C
[8]
  activation: -1.25% (inactive)

## S=C1SCN(CCN2CCOCC2)CN1Cc1ccccc1
[8]
  activation: 102% (active)

## COc1ccc(C(C[N+](=O)[O-])n2nc(C)cc2C)cc1 (stereo not given)
[8]
  activation: 60% (active)

## Cc1cccc(CS(=O)(=O)c2ncc(Cl)c(C(=O)Nc3ccc(F)cc3)n2)c1
[8]
  activation: 88.1% (active)
[19]
  inhibition: 103% (active)
[9]
  inhibition: 95.7% (active)
[20]
  inhibition: 44% (active)
[21]
  inhibition: 99.3% (active)
[22]
  inhibition: 86.8% (active)
PEG-3 [10]
  inhibition: 99.1%
PEG-3 [11]
  inhibition: 98.3%
Rat fibroblasts (CREF) [12]
  inhibition: 100%
Rat fibroblasts (CREF) [13]
  inhibition: 96.3%

## Oc1c(CN2CCN(c3ccc(F)cc3)CC2)cc(Cl)c2cccnc12
[8]
  activation: 196% (active)
[14]
  inhibition: 25.7% (active)

## O=C(N/N=C\c1cc2c(cc1Cl)OCO2)c1ccc(Br)s1
[8]
  activation: 50.2% (active)

## COc1ccc2c(c1OC)C(=O)OC2Nc1nc(-c2ccccc2)cs1 (stereo not given)
[8]
  activation: 29.9% (inactive)
[19]
  inhibition: 103% (active)
[20]
  inhibition: 106% (active)
[21]
  inhibition: 26% (inactive)
[22]
  inhibition: 105% (active)
[23]
  inhibition: 109%
[24]
  inhibition: 103%

## Cc1cc(N/N=C\c2ccc(Br)cc2)nc(-n2nc(C)cc2C)n1
[8]
  activation: 12.3% (inactive)

## CC(C)(C)C(=O)OCc1nc(-c2ccc(O)c(O)c2)cs1
[8]
  activation: 144% (active)

## CCc1nn(-c2cc(Oc3cccc4ccccc34)nc(-c3ccccc3)n2)c(N)c1C#N
[8]
  activation: 40.1% (active)

## COc1ccccc1/C=N\Nc1cc(C)nc(-n2nc(C)cc2C)n1
[8]
  activation: 38% (active)
